Source: the supplement of paper PMC10849652
About 8,800 targets were measured; listed, in parts, are those with a hit and a random draw of the rest. About 0.5% of all pairs of compound and target were hits. Unmarked numbers belong to inactive results.

Key:
Assay in all cases: log2 fold change, soluble protein after heating vs DMSO (PISA); higher = thermal stabilisation; K562 lysate, 10 uM; active = over 0.2 and 3.5 SD of the protein, either way, in both replicates (recomputed)
[1] = compound: C1=CC=C(C=C1)[C@H](COC2=CC3=C(C=C2)NC(=O)N3)NC(=O)C4=CC=CN(C4=O)CC5=CC(=C(C=C5)F)F
How it was run: (§1)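 Thermal stability, expressed as log-two fold change relative to solvent controls, is given from duplicates. Crude K562 extract in PBS pH 7.4 with 1 mM MgCl2, at 1 mg/mL protein, was treated with 10 μM compound for 30 min and heated in aliquots for 3 min across 48°C-58°C. After pooling, adjustment to 0.5% NP-40 at 4°C and centrifugation at 21,000xg for 90 min, supernatant protein was measured by TMTpro 16plex LC-MS/MS with channel sums equalised.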

[2] = compound: CC1=C(SC2=C1C(=N[C@H](C3=NN=C(N32)C)CC(=O)N)C4=CC=C(C=C4)Cl)C
How it was run: as §1

[3] = compound: CC1=C2C(=CC=C1)N=C(N(C2=O)C3=CC=CC=C3C)CN4C=NC5=C(N=CN=C54)N
How it was run: as §1

[4] = compound: Cc1sc2c(c1C)C(c1ccc(Cl)cc1)=N[C@@H](CC(=O)OC(C)(C)C)c1nnc(C)n1-2
How it was run: as §1

[5] = compound: c1ccc([C@@H]2C[C@H]2NC2CCNCC2)cc1
How it was run: as §1

Sequence of UniProt O14979 (O14979 whole entry, looked up): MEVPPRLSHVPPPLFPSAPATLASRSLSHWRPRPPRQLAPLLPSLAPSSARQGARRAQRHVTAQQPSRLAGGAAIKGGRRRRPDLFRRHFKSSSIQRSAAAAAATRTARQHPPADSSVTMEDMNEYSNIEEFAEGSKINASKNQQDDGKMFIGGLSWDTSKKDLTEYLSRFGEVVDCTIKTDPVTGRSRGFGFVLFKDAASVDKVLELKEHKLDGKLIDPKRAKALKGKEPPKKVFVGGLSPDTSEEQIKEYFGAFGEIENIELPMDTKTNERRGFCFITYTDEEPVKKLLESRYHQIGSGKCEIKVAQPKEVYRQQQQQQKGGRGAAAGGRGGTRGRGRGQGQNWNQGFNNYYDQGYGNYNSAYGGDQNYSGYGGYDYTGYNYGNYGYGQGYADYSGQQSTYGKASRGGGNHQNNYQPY
Sequence of UniProt Q53T59 (Q53T59 whole entry, looked up): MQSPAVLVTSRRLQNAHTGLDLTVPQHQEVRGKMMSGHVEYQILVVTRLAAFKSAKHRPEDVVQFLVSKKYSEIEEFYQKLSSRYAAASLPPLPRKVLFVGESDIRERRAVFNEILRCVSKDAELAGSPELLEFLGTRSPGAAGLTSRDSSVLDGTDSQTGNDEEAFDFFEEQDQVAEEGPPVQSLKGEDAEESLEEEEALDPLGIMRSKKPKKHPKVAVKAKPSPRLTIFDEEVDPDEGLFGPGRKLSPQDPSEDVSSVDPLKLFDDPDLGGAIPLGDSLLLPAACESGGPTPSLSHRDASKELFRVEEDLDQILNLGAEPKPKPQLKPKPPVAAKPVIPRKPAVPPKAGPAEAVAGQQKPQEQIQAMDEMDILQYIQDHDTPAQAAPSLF
Sequence of UniProt Q27J81 (Q27J81 whole entry, looked up): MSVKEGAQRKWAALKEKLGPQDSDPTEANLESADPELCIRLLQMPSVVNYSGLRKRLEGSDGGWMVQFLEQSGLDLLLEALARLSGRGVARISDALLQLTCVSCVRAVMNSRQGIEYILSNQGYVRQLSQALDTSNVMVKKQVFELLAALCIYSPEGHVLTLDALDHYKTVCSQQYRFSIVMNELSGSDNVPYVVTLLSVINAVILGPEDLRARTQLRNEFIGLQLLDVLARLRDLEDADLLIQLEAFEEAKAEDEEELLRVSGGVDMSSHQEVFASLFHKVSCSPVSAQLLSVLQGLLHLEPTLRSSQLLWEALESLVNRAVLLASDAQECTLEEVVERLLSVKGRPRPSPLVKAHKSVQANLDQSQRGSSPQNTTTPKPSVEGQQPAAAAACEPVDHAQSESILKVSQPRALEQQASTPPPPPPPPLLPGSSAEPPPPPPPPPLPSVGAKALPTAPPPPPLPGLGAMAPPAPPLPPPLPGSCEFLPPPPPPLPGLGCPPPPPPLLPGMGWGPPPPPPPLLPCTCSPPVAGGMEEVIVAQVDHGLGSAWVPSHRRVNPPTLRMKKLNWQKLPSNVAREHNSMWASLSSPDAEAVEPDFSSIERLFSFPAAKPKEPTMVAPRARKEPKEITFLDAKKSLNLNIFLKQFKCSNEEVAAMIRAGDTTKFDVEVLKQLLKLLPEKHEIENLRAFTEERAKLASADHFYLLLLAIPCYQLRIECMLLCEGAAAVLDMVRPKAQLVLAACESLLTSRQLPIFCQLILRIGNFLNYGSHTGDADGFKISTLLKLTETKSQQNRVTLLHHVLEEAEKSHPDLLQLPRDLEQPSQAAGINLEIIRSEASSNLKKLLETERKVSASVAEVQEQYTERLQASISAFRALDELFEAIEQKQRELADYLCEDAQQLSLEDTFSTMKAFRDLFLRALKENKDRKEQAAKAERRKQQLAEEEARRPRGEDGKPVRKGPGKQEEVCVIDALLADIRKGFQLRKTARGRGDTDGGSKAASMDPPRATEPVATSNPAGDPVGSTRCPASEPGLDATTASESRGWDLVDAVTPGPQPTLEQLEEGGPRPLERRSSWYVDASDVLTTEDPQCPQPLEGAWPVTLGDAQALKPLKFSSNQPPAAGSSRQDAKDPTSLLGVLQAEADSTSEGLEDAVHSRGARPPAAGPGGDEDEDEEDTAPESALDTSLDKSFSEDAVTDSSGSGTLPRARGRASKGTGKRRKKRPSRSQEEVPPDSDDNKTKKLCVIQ
Sequence of UniProt Q16891 (Q16891 whole entry, looked up): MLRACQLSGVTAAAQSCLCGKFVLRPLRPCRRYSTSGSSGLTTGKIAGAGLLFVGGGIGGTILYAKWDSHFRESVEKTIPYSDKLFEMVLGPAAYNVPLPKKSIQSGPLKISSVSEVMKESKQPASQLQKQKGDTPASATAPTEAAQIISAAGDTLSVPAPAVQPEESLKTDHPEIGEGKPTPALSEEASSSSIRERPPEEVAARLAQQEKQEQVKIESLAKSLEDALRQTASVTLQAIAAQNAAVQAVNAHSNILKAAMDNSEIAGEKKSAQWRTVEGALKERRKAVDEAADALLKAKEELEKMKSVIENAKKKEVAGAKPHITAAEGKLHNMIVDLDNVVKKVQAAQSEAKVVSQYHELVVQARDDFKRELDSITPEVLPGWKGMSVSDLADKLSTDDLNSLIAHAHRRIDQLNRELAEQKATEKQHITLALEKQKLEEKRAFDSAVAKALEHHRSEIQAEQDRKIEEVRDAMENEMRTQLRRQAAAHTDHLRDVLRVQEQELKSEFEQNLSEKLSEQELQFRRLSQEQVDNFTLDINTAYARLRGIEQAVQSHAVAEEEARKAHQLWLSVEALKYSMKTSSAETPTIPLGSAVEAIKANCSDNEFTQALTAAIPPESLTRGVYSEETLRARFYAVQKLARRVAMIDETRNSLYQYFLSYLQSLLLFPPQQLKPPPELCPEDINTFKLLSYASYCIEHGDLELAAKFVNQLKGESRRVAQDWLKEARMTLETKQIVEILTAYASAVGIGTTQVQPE
Sequence of UniProt P82970 (P82970 whole entry, looked up): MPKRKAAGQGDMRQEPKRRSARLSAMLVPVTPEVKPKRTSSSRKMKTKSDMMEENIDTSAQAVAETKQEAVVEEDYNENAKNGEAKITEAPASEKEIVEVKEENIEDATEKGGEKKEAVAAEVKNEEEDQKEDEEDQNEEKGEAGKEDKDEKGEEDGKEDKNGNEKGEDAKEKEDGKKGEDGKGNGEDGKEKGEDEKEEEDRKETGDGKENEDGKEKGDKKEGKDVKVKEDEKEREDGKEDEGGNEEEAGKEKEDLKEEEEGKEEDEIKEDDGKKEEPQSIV
Sequence of UniProt Q13478 (Q13478 whole entry, looked up): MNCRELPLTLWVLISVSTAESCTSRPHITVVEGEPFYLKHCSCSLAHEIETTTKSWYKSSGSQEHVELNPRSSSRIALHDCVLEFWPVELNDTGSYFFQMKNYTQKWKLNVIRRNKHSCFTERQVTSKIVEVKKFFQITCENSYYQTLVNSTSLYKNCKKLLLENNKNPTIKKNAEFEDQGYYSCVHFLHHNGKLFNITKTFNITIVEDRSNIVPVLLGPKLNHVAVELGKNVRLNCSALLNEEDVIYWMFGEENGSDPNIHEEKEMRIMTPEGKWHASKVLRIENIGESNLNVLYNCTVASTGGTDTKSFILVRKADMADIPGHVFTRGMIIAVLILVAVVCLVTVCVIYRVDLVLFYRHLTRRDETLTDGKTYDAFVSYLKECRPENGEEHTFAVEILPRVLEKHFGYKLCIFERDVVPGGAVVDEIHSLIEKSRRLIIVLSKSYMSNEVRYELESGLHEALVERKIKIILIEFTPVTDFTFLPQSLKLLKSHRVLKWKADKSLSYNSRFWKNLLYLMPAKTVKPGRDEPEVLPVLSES
Sequence of UniProt Q9H6K1 (Q9H6K1 whole entry, looked up): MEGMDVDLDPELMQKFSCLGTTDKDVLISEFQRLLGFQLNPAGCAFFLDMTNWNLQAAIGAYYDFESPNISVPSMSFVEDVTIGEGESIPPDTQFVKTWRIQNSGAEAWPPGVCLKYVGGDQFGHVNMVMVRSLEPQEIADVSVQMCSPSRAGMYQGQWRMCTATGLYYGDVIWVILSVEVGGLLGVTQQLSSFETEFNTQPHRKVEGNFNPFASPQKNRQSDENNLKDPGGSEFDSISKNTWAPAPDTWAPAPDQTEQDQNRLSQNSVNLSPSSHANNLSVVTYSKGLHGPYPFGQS
Sequence of UniProt Q7Z4Q2 (Q7Z4Q2 whole entry, looked up): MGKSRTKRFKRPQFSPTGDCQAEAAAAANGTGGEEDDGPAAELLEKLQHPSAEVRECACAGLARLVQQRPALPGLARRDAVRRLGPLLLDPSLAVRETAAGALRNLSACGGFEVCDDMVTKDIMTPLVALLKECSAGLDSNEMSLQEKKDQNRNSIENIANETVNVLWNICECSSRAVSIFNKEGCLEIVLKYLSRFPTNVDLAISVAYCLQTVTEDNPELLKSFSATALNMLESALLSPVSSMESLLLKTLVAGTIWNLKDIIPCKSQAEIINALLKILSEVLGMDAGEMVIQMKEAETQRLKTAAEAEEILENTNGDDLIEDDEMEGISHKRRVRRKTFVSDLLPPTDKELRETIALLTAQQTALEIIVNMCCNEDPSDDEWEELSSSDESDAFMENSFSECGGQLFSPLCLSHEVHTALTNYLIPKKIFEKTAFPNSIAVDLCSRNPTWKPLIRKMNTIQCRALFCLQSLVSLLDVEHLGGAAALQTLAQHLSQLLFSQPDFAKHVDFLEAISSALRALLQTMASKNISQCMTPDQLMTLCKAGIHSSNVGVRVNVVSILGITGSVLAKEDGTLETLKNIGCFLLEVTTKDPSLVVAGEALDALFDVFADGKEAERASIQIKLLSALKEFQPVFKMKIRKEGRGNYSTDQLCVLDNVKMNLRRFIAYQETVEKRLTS
Sequence of UniProt Q99714 (Q99714 whole entry, looked up): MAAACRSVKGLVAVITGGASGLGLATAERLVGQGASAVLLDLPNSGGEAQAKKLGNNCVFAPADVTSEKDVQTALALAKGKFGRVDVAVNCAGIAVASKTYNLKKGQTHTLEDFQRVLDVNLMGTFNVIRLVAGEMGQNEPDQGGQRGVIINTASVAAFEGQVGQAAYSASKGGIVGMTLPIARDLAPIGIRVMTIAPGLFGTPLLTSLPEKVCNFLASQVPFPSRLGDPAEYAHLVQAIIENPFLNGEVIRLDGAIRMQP

Row | Target | log2 fold change [1] | log2 fold change [2] | log2 fold change [3] | log2 fold change [4] | log2 fold change [5]
1 | HERC2 (UniProt O95714) | 0.005 | -0.07 | -0.011 | 0.018 | -0.037
2 | HECTD3 (UniProt Q5T447) | -0.06 | 0.038 | 0.046 | 0.034 | 0.06
3 | GRK2 (UniProt P25098) | -0.05 | 0.009 | 0.03 | 0.007 | -0.008
4 | HS1BP3 (UniProt Q53T59) | 0.018 | -0.03 | -0.073 | 0.004 | -0.053
5 | HNRNPDL (UniProt O14979) | 0.033 | 0.002 | 0 | 0.048 | -0.071
6 | GPR108 (UniProt Q9NPR9) | 0.059 | -0.053 | 0.005 | -0.066 | 0.014
7 | HEATR3 (UniProt Q7Z4Q2) | -0.101 | 0.022 | 0.008 | -0.024 | 0.028
8 | GLYR1 (UniProt Q49A26) | -0.179 | 0.066 | -0.128 | 0.142 | 0.043
9 | GNE isoform 2 (UniProt Q9Y223) | -0.072 | 0.006 | 0.023 | 0.007 | 0.06
10 | GYPA (UniProt P02724) | 0.071 | -0.055 | -0.002 | 0.138 | 0.236
11 | HADHB (UniProt P55084) | 0.053 | 0.021 | 0.105 | 0.167 | -0.048
12 | GIT1 (UniProt Q9Y2X7) | 0.013 | -0.008 | 0.009 | 0.093 | 0.073
13 | HECTD4 (UniProt J3KPF0) | -0.013 | 0.023 | 0.068 | -0.03 | 0.043
14 | KBTBD2 (UniProt Q8IY47) | 0.016 | -0.005 | 0.025 | 0.012 | -0.119
15 | GSTP1 (UniProt P09211) | -0.018 | 0.004 | -0.003 | -0.017 | 0.035
16 | ILRUN (UniProt Q9H6K1) | 0.078 | -0.021 | 0.03 | 0.009 | 0.028
17 | GRB10 (UniProt Q13322) | 0.03 | 0.022 | 0.024 | 0.045 | -0.078
18 | INTS14 (UniProt Q96SY0) | 0.067 | 0.034 | -0.038 | 0.007 | 0.009
19 | KEAP1 (UniProt Q14145) | 0.029 | 0.016 | 0.014 | -0.018 | -0.02
20 | INTS1 (UniProt Q8N201) | -0.017 | 0.065 | -0.045 | 0.019 | 0.004
21 | IL18R1 (UniProt Q13478) | -0.612 (active) | -0.103 | 0.119 | -0.094 | 0.052
22 | GPA33 (UniProt Q99795) | 0.007 | 0.024 | 0.006 | -0.248 | -0.514 (active)
23 | HMGN5 (UniProt P82970) | 0.033 | 0.05 | -0.008 | -0.026 | 0.083
24 | HADHA (UniProt P40939) | 0.065 | -0.006 | 0.102 | 0.117 | -0.008
25 | HDHD5 (UniProt Q9BXW7) | 0 | 0.071 | 0.032 | -0.05 | -0.012
26 | HARS (UniProt P12081) | 0.025 | 0.006 | 0.001 | 0.008 | 0.002
27 | HDAC1 (UniProt Q13547) | -0.04 | 0.02 | 0.001 | -0.025 | -0.015

Row | Target | log2 fold change [1] | log2 fold change [2] | log2 fold change [3] | log2 fold change [4] | log2 fold change [5]
28 | KDM5B isoform 2 (UniProt Q9UGL1) | -0.07 | 0.117 | 0.018 | 0.07 | -0.229
29 | GUSB (UniProt P08236) | 0.035 | 0.022 | 0.016 | -0.051 | -0.313
30 | INF2 (UniProt Q27J81) | 0.016 | 0.017 | 0.015 | -0.014 | -0.06
31 | HNRNPAB isoform 3 (UniProt Q99729) | -0.015 | 0.023 | -0.025 | 0.01 | -0.069
32 | HNRNPUL2 (UniProt Q1KMD3) | 0.011 | 0.016 | 0.015 | 0.007 | 0.032
33 | HDGFL2 isoform 2 (UniProt Q7Z4V5) | 0.051 | -0.014 | 0.01 | -0.076 | -0.212
34 | IRF2BP1 (UniProt Q8IU81) | -0.048 | -0.013 | -0.043 | 0.017 | -0.045
35 | KDM1A (UniProt O60341) | 0.007 | -0.004 | 0.018 | 0.009 | 0.817 (active)
36 | IMMT (UniProt Q16891) | -0.089 | 0.016 | 0.017 | 0.022 | 0.038
37 | IMPDH2 (UniProt P12268) | 0 | -0.014 | -0.007 | 0.045 | 0.017
38 | HDAC10 (UniProt Q969S8) | -0.076 | 0.115 | 0.21 | 0.197 | -0.055
39 | HACE1 (UniProt Q8IYU2) | -0.03 | 0.08 | 0.07 | -0.115 | -0.377
40 | HSD17B10 (UniProt Q99714) | -0.006 | 0.062 | 0.03 | 0.022 | 0.003
41 | KARS1 (UniProt Q15046) | 0.005 | 0.019 | 0.002 | 0.045 | 0.045
42 | HDAC6 (UniProt Q9UBN7) | 0.029 | 0.036 | -0.017 | -0.007 | 0.042
43 | HSPA8 (UniProt P11142) | 0.002 | -0.014 | -0.004 | -0.004 | 0.006
44 | KIAA0930 isoform 2 (UniProt Q6ICG6) | 0.3 | -0.034 | -0.051 | 0.07 | 0.031
45 | KHDRBS1 (UniProt Q07666) | -0.04 | 0.027 | 0 | 0.058 | 0.045
46 | GLB1 (UniProt P16278) | 0.02 | 0.033 | 0.046 | 0.016 | -0.019
47 | INPP4A (UniProt Q96PE3) | -0.079 | 0.112 | 0.027 | 0.036 | 0.017
48 | INTS5 (UniProt Q6P9B9) | -0.086 | -0.034 | -0.019 | 0.015 | 0.127
49 | HAUS4 (UniProt Q9H6D7) | -0.009 | -0.043 | 0.019 | 0.019 | 0.02
50 | KBTBD4 isoform 2 (UniProt Q9NVX7) | -0.014 | -0.003 | -0.106 | -0.025 | 0.016
51 | INTS7 (UniProt Q9NVH2) | -0.06 | 0.007 | 0.016 | 0.009 | -0.001
52 | INTS3 (UniProt Q68E01) | 0.017 | 0.063 | -0.043 | -0.06 | 0.074
53 | GNB1 (UniProt P62873) | 0.042 | -0.051 | -0.038 | 0.069 | -0.329
